The values that follow come from article PMC4552634, “A New Set of Chemical Starting Points with Plasmodium falciparum Transmission-Blocking Potential for Antimalarial Drug Discovery” (PLoS ONE, 2015).

Hit rate of the full screen: of about 13,000 compounds, about 3,200 (25%) showed an effect of 50% or more. The list shows a part of the results.

For the experiment, the system named is P. falciparum stage V gametocytes. More on the design: BacTiter-Glo ATP luminescence viability of purified stage V gametocytes in 384-well plates, per cent inhibition versus DMSO. Conditions: 48 h, 5 µM; inhibitor.
Turning to `Cc1cccc(NC(=O)Nc2cccc(-c3ccc(-c4nc5ccc(C(F)(F)F)cc5[nH]4)cc3)c2)c1` [TCMDC-133305], the % Inhibition (usually the drop in the measured response relative to a control, in per cent) turned out to be 4.928%.

Consider `CN1CCN(c2ccnc3ccc(NC(=O)Cc4ccc(OCc5ccccc5)cc4)cc23)CC1` [TCMDC-139349], for which the “% Inhibition” value came out at 24.22%.

`COc1ccc(OCCCCON2C(N)=NC(N)=NC2(C)C)cc1` [TCMDC-131732]: the “% Inhibition” value is 29.82%.

Consider `COc1ccccc1CN1CCC(NC(=O)c2ccc(-c3cccc(C(F)(F)F)c3)s2)CC1` [TCMDC-134355], for which the “% Inhibition” value is recorded as 4.957%.

With `N#Cc1ccc2c(c1)CCN(CCC1CCC(NC(=O)/C=C/c3ccc(Cl)c(Cl)c3)CC1)CC2` (stereo not drawn) [TCMDC-139792], the “% Inhibition” value is -12.21%.

As for `O=C(Nc1ccc(CCNC2=NCCN2)cc1)Nc1ccc(CCNC2=NCCN2)cc1` [TCMDC-137205], the “% Inhibition” value is given as 10.33%.

As for `O=C(NC1CCCc2ccccc21)[C@@H]1CCCN1C(=O)c1ccc(O)c(-c2ccc(Cl)c(Cl)c2)c1` (stereo partly shown) [TCMDC-140867], the “% Inhibition” value is reported as 31.83%.

`COc1ccc(F)cc1-c1ccccc1CNC(=O)CN(C)S(=O)(=O)c1cc(C)cc(Cl)c1C` [TCMDC-132302]: the “% Inhibition” value turned out to be 82.24%.

On to `CC(C)n1c(C2CCN(CC3CCN(C(=O)/C=C/c4ccc(Cl)c(Cl)c4)CC3)CC2)nc2ccccc21` [TCMDC-140212], for which the “% Inhibition” value is -15.48%.

Regarding `Fc1cccc(CNc2ncc(-c3ccsc3)c(-c3nccs3)n2)c1` [TCMDC-125374], the “% Inhibition” value is 21.86%.

Consider `O=C(NCCCCN1CCC(c2c[nH]c3ccccc23)CC1)c1ccc(-c2ccc(C(F)(F)F)cc2)cc1` [TCMDC-138631], for which the “% Inhibition” value is 87.17%.

As for `CCCN(c1ccc(C(F)(F)F)cc1[N+](=O)[O-])S(=O)(=O)C(c1ccccc1)c1ccc(C(F)(F)F)cc1[N+](=O)[O-]` (stereo not shown) [TCMDC-132114], the “% Inhibition” value is recorded as 11.09%.

`CS(=O)(=O)Nc1ccc(-c2cnc3[nH]cc(-c4ccc(C(=O)O)cc4)c3c2)cc1` [TCMDC-136306]: the “% Inhibition” value is 30.86%.

On to `CC(=O)Nc1ccc(CN(Cc2cccc(OC(C)(C)C)c2)Cc2ccc3c(c2)OCCO3)cc1` [TCMDC-136613], for which the “% Inhibition” value is on record as 87.49%.

Consider `OCC1CCN(Cc2ccc(-c3cccc(-c4nc5ccc(C(F)(F)F)cc5[nH]4)c3)cc2)CC1` [TCMDC-133130], for which the “% Inhibition” value is recorded as -16.83%.

For `CCCNCc1ccc(-c2ccc(CN(Cc3cnc(C)cn3)C(=O)CC#N)cc2)nc1` [TCMDC-141527], the “% Inhibition” value turned out to be 78.38%.

Regarding `Cc1cccc2[nH]c(-c3cccc(-c4ccc(NC(=O)NCc5ccccc5)cc4)c3)nc12` [TCMDC-133158], the “% Inhibition” value is recorded as -0.2096%.

Turning to `CC(C)Oc1ccc(N2CCN(CCCCNC(=O)c3ccc(NC(=O)c4ccc(Cl)cc4)cc3)CC2)c(OC(C)C)c1` [TCMDC-138245], the “% Inhibition” value turned out to be -2.12%.

For the molecule `CCN1CCN(c2cc(C)c3cc(NC(=O)c4cccc(Cl)c4)ccc3n2)CC1` [TCMDC-125580], the “% Inhibition” value is listed as 30.18%.

Regarding `CCC(C)CN1CCC(N(C)c2cc(NC(=O)c3cccc(C)c3)ccn2)CC1` (stereo not drawn) [TCMDC-134950], the “% Inhibition” value is given as -9.268%.

Regarding `CCN1CCN(c2cc(C)c3cc(NC(=O)c4cc(OC)cc(OC)c4)ccc3n2)CC1` [TCMDC-125575], the “% Inhibition” value is listed as -6.076%.

Turning to `CC(CCc1ccccc1)NCC(O)c1ccc2c3c(cccc13)C(=O)N2C` (stereo not shown) [TCMDC-131252], the “% Inhibition” value is on record as 17.04%.

Consider `N#Cc1ccc2c(c1)CCN(CCC1CCC(NC(=O)c3cc4ccc(Cl)cc4[nH]3)CC1)C2` (stereo not shown) [TCMDC-139194], for which the “% Inhibition” value was -33.95%.

For the molecule `CCC(C)c1ccc(-n2c(Nc3ccccc3)nc3cc(S(N)(=O)=O)ccc32)cc1` (stereo not shown) [TCMDC-135490], the “% Inhibition” value stood at -10.42%.

Regarding `O=C(CSc1nc2ccccc2c(=O)n1CC1CCCO1)Nc1cc(C(F)(F)F)ccc1Cl` (stereo not shown) [TCMDC-123732], the “% Inhibition” value is recorded as -97.98%.

In the case of `O=C(Nc1ccccc1)N(Cc1cccc(-c2cccc(CNCc3ccc4c(c3)OCO4)c2)c1)C1CCN(Cc2ccccc2)CC1` [TCMDC-140590], the “% Inhibition” value was found to be 57.66%.

On to `O=C(Nc1ccc2c(c1)CCN(C1CCC1)CC2)c1ccc(-n2ccnc2)cn1` [TCMDC-135973], for which the “% Inhibition” value came out at 3.666%.

On to `CC(C)N1CCN(c2ccc(OCCCCN3CCN(c4cccc(Cl)c4Cl)CC3)c(C(F)(F)F)c2)CC1` [TCMDC-136646], for which the “% Inhibition” value was -6.976%.

`O=C(Nc1ccc(-c2nc3ccc(NC(=O)c4ccc(Br)cc4)cc3[nH]2)cc1)c1ccc(Br)cc1` [TCMDC-124212]: the “% Inhibition” value is -13.35%.

As to `CCCCCCN1CCC(CNCc2cccc([N+](=O)[O-])c2)CC1` [TCMDC-141211], the “% Inhibition” value was 17.53%.

Regarding `COc1ccc(-c2nc(NC(=O)CSc3ccc([N+](=O)[O-])cc3)sc2C)cc1` [TCMDC-124323], the “% Inhibition” value is 91.56%.

Regarding `COCCCn1c(=N)c(C(=O)NCCc2ccc(OC)cc2)cc2c(=O)n3cccc(C)c3nc21` [TCMDC-125085], the “% Inhibition” value was 9.799%.

Regarding `CCOc1ccccc1N1CCN(CCCNC(=O)/C(=C/C=C/c2cc3cc(Cl)c(Cl)cc3[nH]2)OC)CC1` [TCMDC-139176], the “% Inhibition” value is 6.847%.

For `Cc1nc(N)nc(N)c1OCc1cccc2c1ccc1ccccc12` [TCMDC-131344], the “% Inhibition” value is reported as 22.54%.

`CC(=O)N1c2ccccc2C(C)=CC1(C)C` [TCMDC-123928]: the “% Inhibition” value is recorded as -1.243%.

Turning to `Cc1cccc2nc(-c3ccc(-c4ccc(NC(=O)Nc5ccc(Cl)c(Cl)c5)cc4)s3)[nH]c12` [TCMDC-133273], the “% Inhibition” value is -52.78%.

Consider `S=C(NN=Cc1ccccn1)Nc1ccc2c(c1)OCCO2` [TCMDC-132009], for which the “% Inhibition” value turned out to be 95.93%.

`O=C(Nc1ccccc1Br)N[C@@H]1CCN(c2ccnc3ccccc23)C1` [TCMDC-141572]: the “% Inhibition” value amounted to 52.9%.

With `Cc1cccc(-c2ccc3c(c2)CC(NCc2cccc(-n4ccnc4)c2)C3)c1` (stereo not shown) [TCMDC-134831], the “% Inhibition” value came to 2.381%.

With `O=C(Cn1c(CCc2cccc(F)c2F)cc(=O)c2ccccc21)N(CCN1CCCC1)Cc1ccc(-c2ccc(C(F)(F)F)cc2)cc1` [TCMDC-141120], the “% Inhibition” value worked out at -20.2%.

Regarding `CCNC(=O)Nc1cccc(-c2ccc(-c3nc4cccc(C)c4[nH]3)s2)c1` [TCMDC-133169], the “% Inhibition” value is given as -0.5138%.

As to `C[C@H](Cc1ccc(OCCNC[C@H](O)c2cccc(Cl)c2)cc1)NC[C@H](O)c1ccc(Cl)c(Cl)c1` [TCMDC-131547], the “% Inhibition” value is 69.99%.

As to `CC(C)(C)c1ccc(CN2CCC(CNC(=O)c3cc(-c4cccc(C(F)(F)F)c4)cs3)C2)cc1` (stereo not drawn) [TCMDC-134442], the “% Inhibition” value is 107%.

For the molecule `Oc1ccccc1CN(CCCN(Cc1ccccn1)Cc1ccccc1O)Cc1ccccn1` [TCMDC-138469], the “% Inhibition” value is on record as 77.52%.

Regarding `CC(C)N1CCC(N(Cc2ccc(-c3ccc(C(F)(F)F)cc3)cc2)C(=O)Cn2c(SCc3cccc(F)c3F)nc(=O)c3ccccc32)CC1` [TCMDC-141312], the “% Inhibition” value turned out to be 121.2%.

On to `O=C(Nc1ccc(Oc2cccnc2)cc1)C1CCN(Cc2cc(Cl)ccc2O)CC1` [TCMDC-124640], for which the “% Inhibition” value is -32.1%.

As to `Cc1ccc(C(=O)NCC2CCN(c3ccc(C(F)(F)F)cc3NC(=O)c3ccco3)CC2)cn1` [TCMDC-134179], the “% Inhibition” value is 52.48%.

On to `COc1ccc(NC2=C(c3ccccc3)C(=O)c3ccccc32)cn1` [TCMDC-125501], for which the “% Inhibition” value was 36.53%.

Regarding `NC(N)=Nc1nc(-c2cccc(NC(=O)NCCc3c[nH]c4ccc(OCc5ccccc5)cc34)c2)cs1` [TCMDC-139557], the “% Inhibition” value is given as -16.48%.

For the molecule `CN(Cc1cccc(F)c1)C1CCN(c2cc(NC(=O)c3ccc(F)cc3)ccn2)CC1` [TCMDC-135018], the “% Inhibition” value is recorded as 1.836%.

Turning to `COc1ccc(NC(=O)[C@H](Cc2ccccc2)Nc2cc(C)nc(NCCc3ccccn3)n2)cc1` [TCMDC-134746], the “% Inhibition” value was determined as 109.1%.

Take `Oc1ccc(CN2CCC(NCc3cccc4ccccc34)CC2)cc1` [TCMDC-141654]: the “% Inhibition” value was found to be 18.51%.

As for `CC(C)(C)c1ccccc1OC(=O)c1ccccc1` [TCMDC-123936], the “% Inhibition” value is listed as -15.9%.

Consider `Cc1cccc(Oc2cccc3[nH]nc(N)c23)c1` [TCMDC-131935], for which the “% Inhibition” value is given as -73.01%.

For the molecule `CC(C)(C)NC(=O)c1ccc(Oc2ccc(OC(F)(F)F)cc2)c(NC(=O)C(C)(C)C)c1` [TCMDC-137270], the “% Inhibition” value was -22.87%.

On to `O=C(Nc1cccc(CN2CCN(C(=O)c3ccccc3)CC2)c1)c1cccs1` [TCMDC-136325], for which the “% Inhibition” value stood at 14.84%.

Regarding `CNC(=O)COc1ccc(Nc2nnc(-c3ccc(C)c(S(=O)(=O)NCC4CCCO4)c3)c3ccccc23)cc1` (stereo not drawn) [TCMDC-125616], the “% Inhibition” value was 3.105%.

Regarding `O=C(/C=C/c1ccc(Cl)c(Cl)c1)NCCCCCN1CCCN(C(=O)Nc2ccc(Cl)cc2)CC1` [TCMDC-135748], the “% Inhibition” value was -7.449%.

Take `COc1ccc(CCN2CCC(CN(C)Cc3cnn(-c4ccccc4)c3)CC2)cc1` [TCMDC-124632]: the “% Inhibition” value worked out at -8.037%.

Turning to `CC(=O)c1cccc(NC(=O)N2CCCN(CCCCCNC(=O)/C=C/c3ccc(Cl)c(Cl)c3)CC2)c1` [TCMDC-135752], the “% Inhibition” value worked out at -19.76%.

`O=C(Nc1ccc(Oc2ccc(OC(F)(F)F)cc2)cc1)c1ccco1` [TCMDC-124049]: the “% Inhibition” value came out at 6.868%.

`CCCOc1cc2c(cc1OCCC)C(C=Cc1ccc(Cl)cc1Cl)=NC(C)C2.Cl` (stereo not drawn) [TCMDC-137448]: the “% Inhibition” value turned out to be 86.79%.

With `CS(=O)(=O)c1ccc(CNCc2ccc(-c3ccc(-c4nc5cc(C(F)(F)F)ccc5[nH]4)cc3)cc2)cc1.O=C(O)C(F)(F)F` [TCMDC-132901], the “% Inhibition” value is given as -22.07%.

`CC(C)(CN1CCCC1)CN(Cc1ccc(-c2ccc(C(F)(F)F)cc2)cc1)C(=O)Cn1c(CCc2cccc(F)c2F)nc(=O)c2ccccc21` [TCMDC-141098]: the “% Inhibition” value is on record as 107.5%.

As to `O=S(=O)(c1c(Cl)cc(Cl)cc1Cl)N1CCCCC(c2ccc(F)c(F)c2)=N1` [TCMDC-135420], the “% Inhibition” value is -45.8%.

With `CN1CCC[C@H]1COc1ccc(CN2CC[C@H](NC(=O)c3ccc(Cl)c(Cl)c3)C2)c2ccccc12` [TCMDC-140270], the “% Inhibition” value stood at 22.59%.

For `O=[N+]([O-])c1ccc(Nc2nc(N/N=C/c3ccc(-c4ccc([N+](=O)[O-])cc4)o3)nc(Nc3ccccc3)n2)cc1` [TCMDC-123858], the “% Inhibition” value was -4.596%.

With `COc1ccc2nccc(NC(=O)C3(O)CCC(NCc4ncc5c(c4Cl)OCCO5)CC3)c2n1` (stereo not drawn) [TCMDC-141562], the “% Inhibition” value is given as 2.096%.

For the molecule `c1ccc2[nH]c(Nc3ccc(Nc4nc5ccccc5[nH]4)cc3)nc2c1` [TCMDC-131951], the “% Inhibition” value was -2.479%.

Turning to `CNc1nc(N/N=C/c2cc([N+](=O)[O-])c(Cl)cc2Cl)nc(Nc2cccc(C(F)(F)F)c2)n1` [TCMDC-124087], the “% Inhibition” value is listed as -4.111%.

On to `CCCc1ccc(S(=O)(=O)NC2CCN(c3ccnc(Nc4ccc(F)cc4)n3)C2)cc1` (stereo not shown) [TCMDC-133598], for which the “% Inhibition” value is 2.344%.

`Cc1ccc(/C=C/C(=O)NCCCCCN2CCC(c3c[nH]c4ccccc34)CC2)cc1` [TCMDC-139236]: the “% Inhibition” value came to 53.65%.

Regarding `CN1CCN(Cc2ccc(-c3cccc(-c4nc5ccccc5[nH]4)c3)cc2)CC1` [TCMDC-132542], the “% Inhibition” value was found to be 58.54%.
